Only a selection was taken, and hits are over-represented in it overall.
BLM helicase inh: inhibitors of human Bloom syndrome helicase BLM. P54132. recombinant BLM DNA unwinding, fluorescence dequenching. Potency, µM (titrated, usually from 56.1 µM), for the others: at the top dose activity change, negative = inhibition, most hits filed as inhibitors. actives 0.2% (n = 350,000). AID 2528;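 also: plate controls were vehicle for no effect and no enzyme for full effect; nearly all actives have a fitted effect of over 35% in size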
KDM4E inh: JMJD2E (human) inhibition; JMJD2E catalytic domain, FDH-coupled NADH fluorescence (FDH is formaldehyde dehydrogenase); Potency, µM (highest dose often 57.1 µM), without a hit: at the top dose activity change, negative = inhibition, most hits filed as inhibitors; actives 1.6% (n = 230,000); active = well fitted inhibition curve with a large enough effect, not every such curve was filed as active; inconclusive = small, poorly fitted or top-dose-only effect, or another doubt; inactive = no such curve, though single readings can be large or run the other way;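 also: 0% = wells with enzyme and -100% = buffer wells without enzyme; nearly all actives have a fitted effect of over 50% in size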
RECQ1 inh-1: RECQ1 (human) helicase inhibition; P46063; RECQ1 DNA unwinding, red fluorescence kinetic read; Potency, µM (highest dose often 57.3 µM), inactives show at the top dose activity, negative = inhibition, actives largely listed as inhibitors; actives 0.54% (n = 240,000); AID 2549;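 also: plate controls were vehicle for no effect and no enzyme for full effect; nearly all actives have a fitted effect of over 30% in size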
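50 nM RECQ1T1 preincubated 15 min with compound in Tris pH 8.0 buffer with MgCl2, DTT, Tween-20 and 2.5 ug/ml poly(dI-dC); started with 200 nM TAMRA/BHQ-2 forked duplex and 2 mM ATP. Unwinding read as fluorescence (525/598 nm), two reads 2 h apart.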
PKM2 act: increases activity of human pyruvate kinase M2 | actives 0.34% (n = 260,000) | AID 1631 | Potency, µM (doses to about 57.5 µM), inactives show top-dose activation, hits mostly activators | purified PKM2, Kinase-Glo ATP luminescence, activation; response scale: 0% is enzyme alone, no compound; also: nearly all actives have a fitted effect of over 55% in size
Target sequence (P14618 whole entry, looked up): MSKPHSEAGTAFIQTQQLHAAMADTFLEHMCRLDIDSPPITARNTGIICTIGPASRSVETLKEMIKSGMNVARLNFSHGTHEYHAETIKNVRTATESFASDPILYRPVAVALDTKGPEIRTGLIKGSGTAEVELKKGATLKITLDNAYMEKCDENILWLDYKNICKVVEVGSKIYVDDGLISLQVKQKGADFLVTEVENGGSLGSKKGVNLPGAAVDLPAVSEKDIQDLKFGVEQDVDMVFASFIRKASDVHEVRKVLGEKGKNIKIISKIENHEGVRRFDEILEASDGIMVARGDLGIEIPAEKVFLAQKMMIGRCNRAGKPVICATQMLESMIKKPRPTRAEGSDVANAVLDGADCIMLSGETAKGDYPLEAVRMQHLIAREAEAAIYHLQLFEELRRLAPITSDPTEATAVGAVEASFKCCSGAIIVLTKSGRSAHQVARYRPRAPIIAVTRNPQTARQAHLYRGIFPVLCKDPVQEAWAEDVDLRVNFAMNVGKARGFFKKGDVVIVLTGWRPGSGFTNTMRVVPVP
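Purified hPK-M2 (>95%) run at intermediate activity with 0.1 mM ADP and 0.5 mM PEP in 50 mM imidazole pH 7.2, KCl, MgCl2; 1 h room temperature. ATP formed read by Kinase-Glo luminescence; normalized to uninhibited and no-enzyme controls.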
APEX1 inh: inhibitors of human APE1 endonuclease; actives 0.35% (n = 350,000); Potency, µM (series often up to 65.8 µM), without a hit: at the top dose activity change, negative = inhibition, usual class: inhibitors; recombinant APE1, TAMRA/BHQ-2 abasic DNA cleavage fluorescence;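 also: plate controls were vehicle for no effect and reference inhibitor for full effect; nearly all actives have a fitted effect of over 55% in size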
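Enzyme (0.75 nM final) and test compound are incubated 15 min at room temperature before adding 50 nM quenched THF abasic-site duplex. Cleavage dequenches TAMRA, followed at 525/598 nm over three reads one minute apart.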
RECQ1 inh conf: confirmation of human RECQ1 helicase inhibitors. actives 28% (n = 610). AID 2708. RECQ1 helicase DNA unwinding, fluorescence. Potency, µM (series often up to 229 µM), without a hit: at the highest dose activity change, negative = inhibition, hits mostly inhibitors. shares compounds with RECQ1 inh-1; also: nearly all actives have a fitted effect of over 45% in size
RECQ1 ADP FP: displaces ADP in a fluorescence polarization counter-screen for RECQ1 hits | shares compounds with RECQ1 inh-1 | ADP fluorescence polarization displacement counterscreen | Potency, µM (top dose mostly 228 µM), inactives show top-dose activity change, negative = inhibition, actives largely listed as inhibitors | actives 27% (n = 530) | AID 2711; also: nearly all actives have a fitted effect of over 45% in size
RECQ1 inh-2: blocks human RECQ1 DNA unwinding | recombinant RECQ1 DNA unwinding, red fluorescence | Potency, µM (series often up to 119 µM), inactives show at the top dose activity, negative = inhibition, actives largely listed as inhibitors | actives 15% (n = 1,100) | shares compounds with RECQ1 inh-1; also: nearly all actives have a fitted effect of over 50% in size
* marks the source's active call; other numbers are inactive results; i = inactive; u = inconclusive; x = no result given; ! = not active in a repeat; [ ] = dose if it differs, or a comment. Unless noted, calls follow the shape of the dose curve; as a rule, active = well fitted curve in the direction sought with a large enough effect; inconclusive = small, poorly fitted or top-dose-only effect, or another doubt; inactive = no such curve, though single readings can be large; an effect the other way counts as inactive or inconclusive. Unless noted, % is scaled to controls: 0 for no effect and ±100 for the full control effect; potency is read from the fitted curve at half-maximal effect.

SMILES	BLM helicase inh	KDM4E inh	RECQ1 inh-1	PKM2 act	APEX1 inh	RECQ1 inh-2	others
CC[C@@H](CO)NC(=O)[C@@H]1C=C2c3cccc4[nH]cc(c34)C[C@H]2N(C)C1	-17%	x	35µM*	x	u	x	RECQ1 inh conf=3%;RECQ1 ADP FP=112µM*
CCOC(=O)c1ccc(N=Cc2c(O)n(-c3ccccc3F)c(=S)[nH]c2=O)cc1	0%	8%	32µM*	0%	10%	-13%
CC1COC2=C1C(=O)C(=O)c1c2ccc2c1CCCC2(C)C (stereo unspecified)	u	u	13µM*!	x	u	x	RECQ1 inh conf=100µM*;RECQ1 ADP FP=28µM*
O=C(CCl)c1ccccc1	x	x	-4%	x	-3%	x
CCCCNC(=O)Oc1c(Br)cc2sc(=O)oc2c1Br	-9%	u	11µM*	1%	u	x	RECQ1 inh conf=5%[114 µM];RECQ1 ADP FP=12%[91.9 µM]
Cc1cc(C)cc(N2C(=O)NC(=O)/C(=C/c3cccn3-c3ccc(Cl)cc3)C2=O)c1	-6%	-2%	i	-14%	u	x
O=c1[nH]c(=O)n(CCC2=CCCCC2)c(O)c1C=NCCCn1ccnc1	-1%	3%	-8%	-4%	0%	x
C(=C\c1ccccc1)/CN1CCN(CCOC(c2ccccc2)c2ccccc2)CC1	x	x	3%	x	-5%	x
O=C1CC(N2CC=C(c3ccccc3)CC2)C(=O)N1c1ccc(F)cc1 (stereo unspecified)	-7%	u	28µM*	18%	-6%	-24%
NC(Cn1ccc(=O)c(O)c1)C(=O)O (stereo unspecified)	7%	u	2%	x	19%	x
COC1(C)CC(c2ccccc2)c2c(c3ccccc3oc2=O)O1 (stereo unspecified)	-3%	x	-11%	x	-1%	x
CCN(CC)C(=O)N[C@@H]1C=C2c3cccc4[nH]cc(c34)C[C@H]2N(C)C1	-8%	x	u	x	x	x	RECQ1 inh conf=-6%;RECQ1 ADP FP=22µM*
CCOP(=S)(OCC)SCSC(C)(C)C	x	x	-8%	x	0%	x
CCCCn1c(O)c(/C=N/N2CCCCC2c2cccnc2)c(=O)[nH]c1=S (stereo unspecified)	-16%	-2%	-3%	12%	27%	x
COc1cc(O)c(C(=O)O)c(-c2cc(O)c(O)cc2C)c1	4%	14µM*	u	0%	20µM*	u
CC(=O)N(O)[C@@H]1c2cc(C#N)ccc2OC(C)(C)[C@H]1O	1%	u	-14%	3%	-4%	x
NC1CCCCC1N (stereo unspecified)	-5%	x	-10%	x	-2%	x
CNc1ccc2oc(C[C@@H]3OC4(CC[C@@H]3C)O[C@H]([C@@H](C)C(=O)c3ccc[nH]3)[C@H](C)C[C@H]4C)nc2c1C(=O)O (stereo partly specified)	x	x	u	x	u	9%
CCOc1ccc(-c2nc3ccc(-c4nc5ccc(N6CCN(C)CC6)cc5[nH]4)cc3[nH]2)cc1	u	x	13µM*	x	13%	5.6µM*!
